PubChem BioAssay (Tox21)
Inconclusive results are not listed. Activity calls are given as the source filed them. Unless noted, calls follow the shape of the dose curve; as a rule, active = well fitted curve in the direction sought with a large enough effect in the repeat runs; inconclusive = weak or mixed curves; inactive = no such curve, though single readings can be large; an effect the other way counts as inactive or inconclusive.

What was measured:
[1] = qHTS assay to identify aromatase inhibitors - cell viability counter screen (AID 743084);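 also: cells stimulated with testosterone during compound exposure; nearly all actives have a fitted effect of over 55% in size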
[2] = biological target: Aryl hydrocarbon receptor (Homo sapiens) (UniProt P35869); assay: qHTS assay to identify small molecule that activate the aryl hydrocarbon receptor (AhR) signaling pathway (AID 743085);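 also: HG2L7.5c1 human HepG2 liver cells with stably integrated DRE-driven firefly reporter; series mostly up to about 70 µM; nearly all actives have a fitted effect of over 15% in size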
Sequence of Aryl hydrocarbon receptor (Homo sapiens) (P35869 whole entry, looked up): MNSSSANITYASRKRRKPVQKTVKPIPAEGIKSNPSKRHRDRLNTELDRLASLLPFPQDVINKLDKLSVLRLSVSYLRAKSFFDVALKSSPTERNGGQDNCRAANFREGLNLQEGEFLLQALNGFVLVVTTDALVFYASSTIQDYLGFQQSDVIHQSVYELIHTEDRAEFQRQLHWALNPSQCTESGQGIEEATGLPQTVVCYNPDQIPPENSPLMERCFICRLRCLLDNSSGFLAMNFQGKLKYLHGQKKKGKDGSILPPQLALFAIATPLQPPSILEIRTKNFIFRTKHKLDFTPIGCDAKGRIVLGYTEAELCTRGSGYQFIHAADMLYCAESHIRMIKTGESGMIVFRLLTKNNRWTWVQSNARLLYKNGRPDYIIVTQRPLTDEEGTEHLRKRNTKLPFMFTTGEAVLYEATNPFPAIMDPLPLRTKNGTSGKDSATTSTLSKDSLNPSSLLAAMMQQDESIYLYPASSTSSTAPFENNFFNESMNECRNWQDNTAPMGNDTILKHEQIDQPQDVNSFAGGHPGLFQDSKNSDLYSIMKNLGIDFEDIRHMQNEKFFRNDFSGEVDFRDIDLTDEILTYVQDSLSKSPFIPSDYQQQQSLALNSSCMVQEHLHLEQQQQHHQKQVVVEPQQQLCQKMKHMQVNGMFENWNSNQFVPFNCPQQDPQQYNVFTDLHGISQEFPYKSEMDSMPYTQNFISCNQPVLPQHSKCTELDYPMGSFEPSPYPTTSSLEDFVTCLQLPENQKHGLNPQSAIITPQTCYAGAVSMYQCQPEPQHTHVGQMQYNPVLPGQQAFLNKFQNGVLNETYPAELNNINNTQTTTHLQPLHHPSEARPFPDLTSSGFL
Summary of the method: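 Steps: seed HepG2-AhR-luc cells; allow 5 h at 37C; pin-transfer test compound or vehicle; incubate 24 h at 37C; add viability dye (30 min, 37C) and read fluorescence; add luciferase substrate (30 min, RT) and read luminescence.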

[3] = qHTS assay to identify small molecule that activate the aryl hydrocarbon receptor (AhR) signaling pathway - cell viability counter screen (AID 743086);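 also: HepG2 liver cells carrying the AhR DRE luciferase reporter; series mostly up to about 70 µM; nearly all actives have a fitted effect of over 45% in size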
Summary of the method: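 Cytotoxicity counter screen: CellTiter-Fluor signal (30 min, 37 C) in 4000 HepG2 cells/well carrying the DRE-luciferase reporter, following 24 h compound exposure at 37 C.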

[4] = biological target: Peroxisome proliferator-activated receptor gamma (Homo sapiens) (UniProt P37231); assay: qHTS assay to identify small molecule agonists of the peroxisome proliferator-activated receptor gamma (PPARg) signaling pathway (AID 743094; active = well fitted activation curve with a large enough effect in the signal ratio in the repeat runs, not every such curve was filed as active; the % refers to the signal ratio)
Sequence of Peroxisome proliferator-activated receptor gamma (Homo sapiens) (P37231 whole entry, looked up): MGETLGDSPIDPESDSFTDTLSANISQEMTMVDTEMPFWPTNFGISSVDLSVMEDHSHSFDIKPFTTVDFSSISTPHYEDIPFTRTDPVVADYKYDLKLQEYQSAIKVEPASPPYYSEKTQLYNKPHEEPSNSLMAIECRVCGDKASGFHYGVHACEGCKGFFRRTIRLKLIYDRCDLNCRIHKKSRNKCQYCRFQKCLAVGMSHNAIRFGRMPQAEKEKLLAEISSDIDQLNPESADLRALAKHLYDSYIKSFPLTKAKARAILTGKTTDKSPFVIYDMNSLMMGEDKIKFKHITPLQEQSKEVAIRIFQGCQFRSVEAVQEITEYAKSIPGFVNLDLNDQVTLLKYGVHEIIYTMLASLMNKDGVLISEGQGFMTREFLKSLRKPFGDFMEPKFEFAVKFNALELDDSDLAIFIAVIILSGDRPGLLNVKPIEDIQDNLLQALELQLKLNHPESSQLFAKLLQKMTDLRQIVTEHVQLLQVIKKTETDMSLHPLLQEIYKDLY
Summary of the method: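 Agonist activity was taken from a beta-lactamase reporter (FRET substrate, 1 h at room temperature) in HEK293H cells carrying a PPARg UAS-bla construct. Compounds in DMSO were incubated 17 h at 37C after a 5 h cell pre-incubation.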

[5] = biological target: Peroxisome proliferator-activated receptor gamma (Homo sapiens) (UniProt P37231); assay: qHTS assay to identify small molecule antagonists of the peroxisome proliferator-activated receptor gamma (PPARg) signaling pathway (AID 743191; calls by dose curve; also: series mostly up to about 63 µM; nearly all actives have a fitted effect of over 30% in size)
Summary of the method: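 Beta-lactamase reporter under UAS control in HEK293H PPARg-bla cells; compound treatment 17 h at 37C. Read-out: fluorescence intensity after 1 h room-temperature incubation with LiveBLAzer B/G FRET substrate.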

[6] = qHTS assay to identify small molecule antagonists of the peroxisome proliferator-activated receptor gamma (PPARg) signaling pathway - cell viability counter screen (AID 743194); conditions: Potency: co-treated with 50 nM rosiglitazone unless noted; also: nearly all actives have a fitted effect of over 55% in size
Summary of the method: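 Viability was measured as CellTiter-Glo luminescence in GeneBLAzer PPARg UAS-bla HEK293H cells. These cells had been exposed 17 h at 37 C to compounds together with rosiglitazone at 50 nM final, with the beta-lactamase readout taken in the same wells.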

[7] = qHTS assay for small molecule agonists of the antioxidant response element (ARE) signaling pathway (AID 743202; active = well fitted activation curve with a large enough effect in the signal ratio in the repeat runs, not every such curve was filed as active; the % refers to the signal ratio)
Summary of the method: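 Beta-lactamase reporter activity, read as fluorescence intensity, reflects ARE/Nrf2 pathway induction in HepG2 cells after 16 h compound exposure at 37 C; substrate loading was 2 h at room temperature.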

[8] = qHTS assay for small molecule agonists of the antioxidant response element (ARE) signaling pathway - cell viability counter screen (AID 743203; calls by dose curve; also: nearly all actives have a fitted effect of over 55% in size)
Summary of the method: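 Viability counter screen: CellTiter-Glo luminescence, read after 30 min at room temperature, in ARE-bla HepG2 wells. Compound exposure lasted 16 h at 37C/5% CO2, following a 5 h pre-incubation of the cells after plating.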

[9] = qHTS assay for small molecule activators of the heat shock response signaling pathway (AID 743210; active = well fitted activation curve with a large enough effect in the signal ratio in the repeat runs, with a control signal flat, not every such curve was filed as active; the % refers to the signal ratio;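 also: HeLa cells with beta-lactamase reporter driven by heat shock elements; series mostly up to about 63 µM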)
Summary of the method: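 Fluorescence from a cleaved B/G FRET substrate (2.5 h, room temp) reports HSE-driven beta-lactamase in HeLa cells treated 5 h at 37 C with DMSO-dissolved compounds.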

[10] = qHTS assay to identify small molecule agonists of the peroxisome proliferator-activated receptor delta (PPARd) signaling pathway - cell viability counter screen (AID 743211); also: nearly all actives have a fitted effect of over 55% in size
Summary of the method: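 Viability of GeneBLAzer PPARd UAS-bla HEK293H cells was assessed after 17 h compound incubation at 37C, using CellTiter-Glo reagent added after the reporter read and luminescence recorded 30 min later.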

[11] = biological target: Peroxisome proliferator-activated receptor delta (Homo sapiens) (UniProt Q03181); assay: qHTS assay to identify small molecule agonists of the peroxisome proliferator-activated receptor delta (PPARd) signaling pathway (AID 743212; calls by dose curve;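 also: HEK293H cells with PPARd UAS beta-lactamase reporter GeneBLAzer system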)
Sequence of Peroxisome proliferator-activated receptor delta (Homo sapiens) (Q03181 whole entry, looked up): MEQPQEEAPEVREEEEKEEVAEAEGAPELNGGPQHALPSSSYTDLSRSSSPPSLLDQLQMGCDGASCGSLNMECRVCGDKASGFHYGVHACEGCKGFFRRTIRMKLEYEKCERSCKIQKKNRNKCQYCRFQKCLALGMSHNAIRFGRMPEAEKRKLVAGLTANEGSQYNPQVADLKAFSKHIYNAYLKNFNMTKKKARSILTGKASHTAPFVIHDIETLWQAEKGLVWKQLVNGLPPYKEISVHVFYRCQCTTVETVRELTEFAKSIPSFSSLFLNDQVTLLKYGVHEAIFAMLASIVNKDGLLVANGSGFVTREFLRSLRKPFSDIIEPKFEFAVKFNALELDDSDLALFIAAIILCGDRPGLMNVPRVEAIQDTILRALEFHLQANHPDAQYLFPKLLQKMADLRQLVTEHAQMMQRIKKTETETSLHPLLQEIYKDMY
Summary of the method: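 Steps: seed PPARd-bla HEK293H cells; incubate 5 h, 37 C, 5% CO2; add compounds in DMSO; incubate, 37 C; add LiveBLAzer B/G FRET substrate; hold 2 h at room temperature; measure fluorescence.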

[12] = qHTS assay to identify small molecule antagonists of the peroxisome proliferator-activated receptor delta (PPARd) signaling pathway - cell viability counter screen (AID 743213); also: nearly all actives have a fitted effect of over 50% in size
Summary of the method: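 HEK293H cells with the PPARd UAS-bla reporter, co-treated 17 h at 37 C with compounds and L165041 (300 nM final), were lysed with CellTiter-Glo. Luminescence indicated viable cell content.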

[13] = biological target: Peroxisome proliferator-activated receptor delta (Homo sapiens) (UniProt Q03181); assay: qHTS assay to identify small molecule antagonists of the peroxisome proliferator-activated receptor delta (PPARd) signaling pathway (AID 743215; active = well fitted inhibition curve with a large enough effect in the signal ratio in the repeat runs, not every such curve was filed as active; the % refers to the signal ratio;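 also: cells stimulated with agonist L165041 at 300 nM final during compound exposure; series mostly up to about 62 µM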)
Summary of the method: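 Agonist L165041 (300 nM final) added with compound to PPARd-bla HEK293H UAS-bla reporter cells; 17 h incubation at 37 C. Read-out: LiveBLAzer FRET substrate, 2 h at room temperature, fluorescence intensity.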

[14] = qHTS assay to identify small molecule agonists of the farnesoid-X-receptor (FXR) signaling pathway - cell viability counter screen (AID 743218); also: nearly all actives have a fitted effect of over 45% in size
Summary of the method: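 Viability counter screen in the same wells: CellTiter-Glo luminescence, 30 min room-temperature incubation, measured after the beta-lactamase read. Cells were GeneBLAzer FXR-UAS-bla HEK 293T, compound-treated 16 h at 37C.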

[15] = qHTS assay to identify small molecule antagonists of the farnesoid-X-receptor (FXR) signaling pathway - cell viability counter screen (AID 743221; active = well fitted cell-killing curve with a large enough effect in the repeat runs, not every such curve was filed as active; also: nearly all actives have a fitted effect of over 50% in size)
Summary of the method: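 Quantitative HTS of the Tox21 10K library run in parallel with the beta-lactamase reporter read. HEK 293T cells carrying a UAS-driven bla reporter got compound and 50 uM CDCA (final) for 16 h; ATP-based luminescence followed.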

[16] = biological target: Vitamin D3 receptor (Homo sapiens) (UniProt P11473); assay: qHTS assay to identify small molecule agonists of the vitamin D receptor (VDR) signaling pathway (AID 743222; calls by dose curve)
Sequence of Vitamin D3 receptor (Homo sapiens) (P11473 whole entry, looked up): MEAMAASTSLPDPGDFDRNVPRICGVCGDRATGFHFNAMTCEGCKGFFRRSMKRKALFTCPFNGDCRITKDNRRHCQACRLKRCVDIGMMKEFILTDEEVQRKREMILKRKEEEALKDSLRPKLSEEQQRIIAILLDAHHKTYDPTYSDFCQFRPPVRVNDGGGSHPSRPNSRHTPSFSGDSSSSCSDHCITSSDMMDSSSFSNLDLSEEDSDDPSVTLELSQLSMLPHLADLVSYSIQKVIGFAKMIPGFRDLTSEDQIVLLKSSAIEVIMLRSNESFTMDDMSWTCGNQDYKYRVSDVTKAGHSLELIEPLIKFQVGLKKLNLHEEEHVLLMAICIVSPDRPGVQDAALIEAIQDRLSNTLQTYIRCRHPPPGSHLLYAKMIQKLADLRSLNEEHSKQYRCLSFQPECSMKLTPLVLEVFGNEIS
Summary of the method: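 Agonist mode, beta-lactamase reporter: fluorescence from LiveBLAzer B/G FRET substrate (2 h, room temperature) read after 16 h compound treatment at 37 C of VDR-bla cells, which were pre-incubated 4 h after seeding.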

[17] = biological target: Vitamin D3 receptor (Homo sapiens) (UniProt P11473); assay: qHTS assay to identify small molecule antagonists of the vitamin D receptor (VDR) signaling pathway (AID 743223; active = well fitted inhibition curve with a large enough effect in the signal ratio in the repeat runs, not every such curve was filed as active; the % refers to the signal ratio)
Summary of the method: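 Fluorescence from LiveBLAzer B/G FRET substrate, read after 2 h at room temperature, reflects beta-lactamase reporter activity in VDR-bla cells treated 16 h at 37C with compounds and agonist 1alpha,25-dihydroxyvitamin D3 (3 nM final).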

[18] = qHTS assay for small molecule activators of the heat shock response signaling pathway - cell viability counter screen (AID 743209); also: nearly all actives have a fitted effect of over 50% in size
Summary of the method: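 Cytotoxicity counter screen run in the same wells as the heat-shock bla reporter assay: HeLa HSE-bla cells, 5 h compound exposure at 37 C, viability read by CellTiter-Glo luminescence.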

[19] = biological target: Bile acid receptor (Homo sapiens) (UniProt Q96RI1); assay: qHTS assay to identify small molecule antagonists of the farnesoid-X-receptor (FXR) signaling pathway (AID 743217; active = well fitted inhibition curve with a large enough effect in the signal ratio in the repeat runs, not every such curve was filed as active; the % refers to the signal ratio)
Sequence of Bile acid receptor (Homo sapiens) (Q96RI1 whole entry, looked up): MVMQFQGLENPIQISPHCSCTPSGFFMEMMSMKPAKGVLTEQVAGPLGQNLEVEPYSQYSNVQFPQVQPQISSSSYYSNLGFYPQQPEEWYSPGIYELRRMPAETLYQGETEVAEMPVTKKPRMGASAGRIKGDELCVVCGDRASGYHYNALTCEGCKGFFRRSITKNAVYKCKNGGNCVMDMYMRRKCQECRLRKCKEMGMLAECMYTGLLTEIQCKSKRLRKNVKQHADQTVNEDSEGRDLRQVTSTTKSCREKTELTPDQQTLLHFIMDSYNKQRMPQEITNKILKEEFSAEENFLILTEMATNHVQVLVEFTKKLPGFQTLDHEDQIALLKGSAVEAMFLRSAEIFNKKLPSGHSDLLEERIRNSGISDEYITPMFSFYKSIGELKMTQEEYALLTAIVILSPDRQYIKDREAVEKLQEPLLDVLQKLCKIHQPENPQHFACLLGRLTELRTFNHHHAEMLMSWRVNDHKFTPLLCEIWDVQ
Summary of the method: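 Antagonist mode: chenodeoxycholic acid at 50 uM final stimulates a UAS-driven beta-lactamase reporter in HEK 293T FXR-bla cells during 16 h, 37C compound exposure. Read-out is FRET substrate fluorescence after 2 h at room temperature.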

[20] = biological target: Bile acid receptor (Homo sapiens) (UniProt Q96RI1); assay: qHTS assay to identify small molecule agonists of the farnesoid-X-receptor (FXR) signaling pathway (AID 743220; active = well fitted activation curve with a large enough effect in the signal ratio in the repeat runs, not every such curve was filed as active; the % refers to the signal ratio)
Summary of the method: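 FXR-UAS-bla HEK 293T cells carrying a UAS-driven beta-lactamase reporter were plated for 5 h at 37C/5% CO2, then exposed to DMSO-dissolved Tox21 10K compounds for 16 h at 37C. A LiveBLAzer B/G FRET substrate was loaded for 2 h at room temperature before fluorescence reading.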

Measured: Potency

CC(=O)C(C)C
not listed: [18] | [19] | [20]
inactive: all other assays above

OC[C@H]1O[C@@H](Oc2ccc(O)cc2)[C@H](O)[C@@H](O)[C@@H]1O
not listed: [15] | [18] | [19] | [20]
inactive: all other assays above

CN=C(NC#N)NCCSCc1nc[nH]c1C
inactive: all assays above

Cc1ncc(CO)c(CO)c1O
not listed: [18]
inactive: all other assays above

Cc1ccc(Cl)cc1
not listed: [18]
inactive: all other assays above

CCCN(CCC)C(=O)SCC
not listed: [11] | [13] | [19] | [20]
inactive: all other assays above

CC(=O)OCCC(C)C
not listed: [15] | [16] | [17] | [19] | [20]
inactive: all other assays above

CCCOC(=O)NCCCN(C)C
not listed: [7] | [9] | [11] | [13] | [18] | [19] | [20]
inactive: all other assays above

CC(C=O)Cc1ccc(C(C)(C)C)cc1 (configuration not stated)
not listed: [17]
inactive: all other assays above

CC(=O)OC(C)(C)C1CC=C(C)CC1 (configuration not stated)
not listed: [15] | [18] | [19] | [20]
inactive: all other assays above

OC1CCCCC1
not listed: [19] | [20]
inactive: all other assays above

CCCCC(=O)O
not listed: [11] | [13]
inactive: all other assays above

Cc1cc(CC(=O)O)n(C)c1C(=O)c1ccc(Cl)cc1
not listed: [18]
inactive: all other assays above

CCCCCC(C)=O
not listed: [19] | [20]
inactive: all other assays above

COc1c(Cl)ccc(Cl)c1C(=O)O
not listed: [15] | [18] | [19] | [20]
inactive: all other assays above

CCCCC(CC)COC(=O)c1ccc(C(=O)OCC(CC)CCCC)cc1 (configuration not stated)
not listed: [16] | [17]
inactive: all other assays above
